# Source: ChEMBL document CHEMBL1961873, “Compounds: GSK PKIS; Assays: Nanosyn kinase panel” (2012)
# Legend:
# [1] = target: Glycogen synthase kinase-3 beta (Homo sapiens) (UniProt P49841); settings: at 1 µM;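 note: reported values are mean percent inhibition of GSK3B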
# [2] = target: Homeodomain-interacting protein kinase 1 (Homo sapiens) (UniProt Q86Z02); settings: at 0.1 µM
# [3] = target: Homeodomain-interacting protein kinase 1 (Homo sapiens) (UniProt Q86Z02); settings: at 1 µM
# [4] = target: T1, Homeodomain-interacting protein kinase 4 (Homo sapiens) (UniProt Q8NE63); settings: at 0.1 µM
# T1 sequence (whole entry): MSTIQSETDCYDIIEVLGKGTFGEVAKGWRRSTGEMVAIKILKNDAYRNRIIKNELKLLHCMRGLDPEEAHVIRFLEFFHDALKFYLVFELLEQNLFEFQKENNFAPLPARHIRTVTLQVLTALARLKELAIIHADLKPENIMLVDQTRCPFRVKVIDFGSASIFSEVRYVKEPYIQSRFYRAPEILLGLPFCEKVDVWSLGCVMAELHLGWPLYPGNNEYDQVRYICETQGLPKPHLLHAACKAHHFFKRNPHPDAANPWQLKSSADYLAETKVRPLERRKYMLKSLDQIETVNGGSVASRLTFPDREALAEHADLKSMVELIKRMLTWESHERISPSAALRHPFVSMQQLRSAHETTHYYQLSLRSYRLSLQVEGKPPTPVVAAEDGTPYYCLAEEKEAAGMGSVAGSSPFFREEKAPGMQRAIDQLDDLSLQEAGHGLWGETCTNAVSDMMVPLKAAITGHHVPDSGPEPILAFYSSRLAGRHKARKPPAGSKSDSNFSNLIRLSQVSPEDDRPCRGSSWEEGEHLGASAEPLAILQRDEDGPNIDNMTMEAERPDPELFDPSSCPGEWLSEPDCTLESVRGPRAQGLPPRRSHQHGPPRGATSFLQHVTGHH
# [5] = target: T1, Homeodomain-interacting protein kinase 4 (Homo sapiens); settings: at 1 µM
# [6] = target: Mitogen-activated protein kinase 9 (Homo sapiens) (UniProt P45984); settings: at 0.1 µM
# [7] = target: Mitogen-activated protein kinase 9 (Homo sapiens) (UniProt P45984); settings: at 1 µM
# [8] = target: Mitogen-activated protein kinase 1 (Homo sapiens) (UniProt P28482); settings: at 0.1 µM
# [9] = target: Mitogen-activated protein kinase 1 (Homo sapiens) (UniProt P28482); settings: at 1 µM
# [10] = target: Mitogen-activated protein kinase 3 (Homo sapiens) (UniProt P27361); settings: at 0.1 µM;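 note: each value is a mean inhibition figure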
# Sequence of Mitogen-activated protein kinase 3 (Homo sapiens) (P27361 whole entry): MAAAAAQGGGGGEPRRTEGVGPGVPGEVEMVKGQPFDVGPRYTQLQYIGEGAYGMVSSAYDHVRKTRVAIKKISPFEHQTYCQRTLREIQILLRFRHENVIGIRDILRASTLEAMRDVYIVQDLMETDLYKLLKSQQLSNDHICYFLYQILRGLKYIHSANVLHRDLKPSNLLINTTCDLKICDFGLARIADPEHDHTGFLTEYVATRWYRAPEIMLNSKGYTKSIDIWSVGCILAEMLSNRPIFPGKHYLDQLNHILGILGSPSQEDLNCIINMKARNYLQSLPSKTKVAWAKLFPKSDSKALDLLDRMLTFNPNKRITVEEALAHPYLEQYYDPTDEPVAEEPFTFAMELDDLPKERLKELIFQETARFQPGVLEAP
# Sequence of Mitogen-activated protein kinase 1 (Homo sapiens) (P28482 whole entry): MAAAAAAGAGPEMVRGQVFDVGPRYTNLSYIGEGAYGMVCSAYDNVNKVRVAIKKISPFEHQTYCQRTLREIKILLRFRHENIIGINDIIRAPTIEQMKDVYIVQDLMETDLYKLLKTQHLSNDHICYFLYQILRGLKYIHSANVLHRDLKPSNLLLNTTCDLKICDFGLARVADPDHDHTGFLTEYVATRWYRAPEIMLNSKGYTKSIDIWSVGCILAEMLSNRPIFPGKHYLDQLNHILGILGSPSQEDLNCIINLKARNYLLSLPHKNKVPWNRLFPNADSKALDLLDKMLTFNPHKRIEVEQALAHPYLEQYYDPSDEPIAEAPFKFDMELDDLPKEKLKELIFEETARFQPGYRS
# Sequence of Mitogen-activated protein kinase 9 (Homo sapiens) (P45984 whole entry, looked up): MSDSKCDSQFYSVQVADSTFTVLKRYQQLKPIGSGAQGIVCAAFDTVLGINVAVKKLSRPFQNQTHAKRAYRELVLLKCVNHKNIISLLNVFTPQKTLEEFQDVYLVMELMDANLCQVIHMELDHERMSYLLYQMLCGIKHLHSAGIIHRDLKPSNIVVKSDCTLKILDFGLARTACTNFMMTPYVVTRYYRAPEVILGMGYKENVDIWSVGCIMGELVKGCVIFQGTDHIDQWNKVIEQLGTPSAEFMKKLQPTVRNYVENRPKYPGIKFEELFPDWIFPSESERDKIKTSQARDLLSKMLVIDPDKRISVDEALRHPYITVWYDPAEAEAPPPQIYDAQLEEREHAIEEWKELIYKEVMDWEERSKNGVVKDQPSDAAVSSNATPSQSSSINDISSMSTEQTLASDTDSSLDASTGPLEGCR
# Sequence of Glycogen synthase kinase-3 beta (Homo sapiens) (P49841 whole entry, looked up): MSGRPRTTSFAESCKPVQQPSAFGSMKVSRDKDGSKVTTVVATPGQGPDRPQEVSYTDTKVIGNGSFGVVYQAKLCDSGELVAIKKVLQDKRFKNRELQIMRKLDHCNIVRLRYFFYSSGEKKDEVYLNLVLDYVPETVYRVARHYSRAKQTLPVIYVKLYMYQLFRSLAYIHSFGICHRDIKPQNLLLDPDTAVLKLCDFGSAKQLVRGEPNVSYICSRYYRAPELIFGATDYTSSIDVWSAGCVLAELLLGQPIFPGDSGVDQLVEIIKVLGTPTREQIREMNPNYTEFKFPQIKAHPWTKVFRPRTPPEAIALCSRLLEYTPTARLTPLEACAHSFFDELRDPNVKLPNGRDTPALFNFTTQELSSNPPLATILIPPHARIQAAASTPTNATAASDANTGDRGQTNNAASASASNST
# Sequence of Homeodomain-interacting protein kinase 1 (Homo sapiens) (Q86Z02 whole entry, looked up): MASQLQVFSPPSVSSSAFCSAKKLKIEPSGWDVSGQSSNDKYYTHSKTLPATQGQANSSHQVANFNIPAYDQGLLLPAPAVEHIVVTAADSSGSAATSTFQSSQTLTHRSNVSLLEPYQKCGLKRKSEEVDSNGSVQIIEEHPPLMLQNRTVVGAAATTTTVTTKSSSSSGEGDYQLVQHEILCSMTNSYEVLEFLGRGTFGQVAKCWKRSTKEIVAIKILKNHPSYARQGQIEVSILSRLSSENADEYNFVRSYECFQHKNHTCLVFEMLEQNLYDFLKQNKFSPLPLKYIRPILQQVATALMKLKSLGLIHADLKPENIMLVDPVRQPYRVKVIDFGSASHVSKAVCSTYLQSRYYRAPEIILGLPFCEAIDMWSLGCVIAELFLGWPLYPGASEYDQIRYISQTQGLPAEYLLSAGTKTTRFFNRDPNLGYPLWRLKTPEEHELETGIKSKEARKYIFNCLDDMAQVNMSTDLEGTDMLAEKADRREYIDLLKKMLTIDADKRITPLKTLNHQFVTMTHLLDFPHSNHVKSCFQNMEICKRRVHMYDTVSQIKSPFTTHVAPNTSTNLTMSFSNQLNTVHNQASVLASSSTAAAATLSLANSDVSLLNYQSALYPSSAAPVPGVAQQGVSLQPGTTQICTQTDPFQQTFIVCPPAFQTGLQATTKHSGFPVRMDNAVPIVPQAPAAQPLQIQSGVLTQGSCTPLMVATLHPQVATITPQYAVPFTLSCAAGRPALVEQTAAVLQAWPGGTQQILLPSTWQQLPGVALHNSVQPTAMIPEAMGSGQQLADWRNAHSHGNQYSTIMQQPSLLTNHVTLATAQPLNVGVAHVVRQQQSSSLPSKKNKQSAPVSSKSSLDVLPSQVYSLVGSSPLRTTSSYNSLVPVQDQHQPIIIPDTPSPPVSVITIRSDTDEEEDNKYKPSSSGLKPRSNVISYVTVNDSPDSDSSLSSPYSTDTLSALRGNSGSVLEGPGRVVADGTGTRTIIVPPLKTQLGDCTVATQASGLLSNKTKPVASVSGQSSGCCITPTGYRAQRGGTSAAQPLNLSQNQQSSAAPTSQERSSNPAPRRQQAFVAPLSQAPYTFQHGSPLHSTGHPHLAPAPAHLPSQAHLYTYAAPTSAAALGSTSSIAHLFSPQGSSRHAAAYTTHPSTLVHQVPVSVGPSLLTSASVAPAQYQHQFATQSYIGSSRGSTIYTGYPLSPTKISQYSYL
Structure (SMILES),inhibition [1],inhibition [2],inhibition [3],inhibition [4],inhibition [5],inhibition [6],inhibition [7],inhibition [8],inhibition [9],inhibition [10]
[O-][S+]1CCN(Cc2ccc(-c3ccc4ncnc(Nc5ccc(OCc6ccccc6)c(Cl)c5)c4c3)o2)CC1,1.33%,-1.84%,0.05%,0.81%,2.27%,-0.11%,2.26%,3.15%,4.09%,1.32%
Cc1ccc2c(-c3ccnc(Nc4cccc(C(F)(F)F)c4)n3)c(-c3ccccc3)nn2n1,76%,0.33%,3.87%,1.36%,13.5%,30.1%,82.2%,6.13%,9.3%,5.72%
COc1cccc(-n2nc(C)c3c(N/N=C(\C)c4ccncc4)ncnc32)c1,9.41%,-1.66%,2.66%,-1.56%,2.79%,1.92%,2.01%,2.86%,1.42%,-1.05%
FC(F)(F)c1ccc(-c2nn3ncccc3c2-c2ccnc(Nc3ccc4c(c3)OCCO4)n2)cc1,9.99%,9.14%,7.72%,9.55%,11.2%,3%,32.6%,1.76%,-1.13%,3.25%
COC(=O)c1cncc(/C=C/c2c(C)cc(O)cc2C)c1,12.9%,5.96%,7.63%,2.51%,6.29%,-0.35%,2.18%,4.28%,4.13%,3.96%
CCn1c(-c2nonc2N)nc2c(C#CC(C)(C)O)nc(OCCNC)cc21,46.8%,-1.59%,7.86%,0.33%,1.92%,3.85%,2.84%,5.46%,5.18%,3.73%
Cc1ccc2c(c1)/C(=N/Nc1ccc(S(N)(=O)=O)cc1)C(=O)N2,23.7%,-4.8%,0%,-2.11%,-0.65%,2.38%,1.49%,-0.67%,2.7%,2.34%
NC(=O)c1cccc(Nc2nccc(Nc3cccc(F)c3)n2)c1,15.8%,-3.17%,5.3%,0.35%,8.46%,0.09%,8.39%,0.99%,2.19%,-0.06%
COc1cccc(-n2ncc3c(N/N=C/c4ccc(C)cc4)ncnc32)c1,47%,1.58%,13.3%,3.16%,11.4%,8.36%,11.6%,6.17%,7.67%,4.71%
CCn1c(-c2nonc2N)nc2ccc(F)cc21,3.37%,2.6%,2.13%,2.47%,3.5%,5.8%,7.99%,6.8%,8.85%,6.33%
COc1cc(Nc2nccc(-c3cnn4ncccc34)n2)cc(OC)c1,89.9%,86.8%,93.7%,30.6%,76.3%,10.4%,48.1%,2.31%,19.7%,2.46%
CS(=O)(=O)CCNCc1nc(-c2ccc3ncnc(Nc4ccc(OCc5cccc(C(F)(F)F)c5)cc4)c3c2)cs1,4.85%,-1.73%,0.09%,-0.35%,0.46%,2.97%,6.45%,1.69%,1.79%,2.89%
CN(C)CCCn1c(-c2nonc2N)nc2cnccc21,12.3%,1.03%,-0.49%,0.39%,0.4%,5.36%,4.57%,2.21%,4.9%,2.32%
CN(C)C(=O)O[C@@H]1CN[C@@H](C#Cc2cc3ncnc(Nc4ccc(OCc5cccc(F)c5)c(Cl)c4)c3s2)C1,7.41%,-3.67%,-3.81%,-1.55%,0.99%,3.81%,4.77%,-1.16%,1.96%,3.17%
Nc1nccc(-c2c(-c3ccc(F)cc3)nn3cc(C(F)(F)F)ccc23)n1,-1.01%,-6.6%,-1.23%,-0.17%,0.63%,2.4%,4.47%,-0.05%,0.2%,3.72%
Cc1cc(Cl)cc2c1NC(=O)C2=NNc1ccc(S(N)(=O)=O)cc1,5.76%,1.47%,1.67%,0.61%,2.42%,-0.14%,2.41%,4.09%,2.74%,2.98%
NS(=O)(=O)c1cccc(-c2cc3ccncc3cc2OCc2ccccc2)c1,3.55%,1.1%,6.53%,1.76%,8.61%,0.94%,3.75%,4.71%,5.84%,4.25%
COc1cc2ncnc(Nc3ccc4c(cnn4Cc4ccccc4)c3)c2cc1OC,7.35%,-5.38%,-0.46%,-0.51%,0.79%,0.52%,1.98%,2.88%,4.22%,1.19%
CN(c1ccc(NC(=O)Nc2ccc(OC(F)(F)F)cc2)cc1)c1ccnc(Nc2cccc(S(N)(=O)=O)c2)n1,13.6%,1.06%,34%,62.4%,83.6%,1.46%,3.15%,4.33%,3.93%,2.67%
NC(=O)c1sc(-n2cnc3ccccc32)cc1OCc1ccccc1Br,11.8%,-1.6%,7.12%,0.95%,7.54%,4.13%,6%,3.31%,5.56%,1.19%
Nc1ccc(C#Cc2cncnc2Nc2ccc(OCc3cccc(F)c3)c(Cl)c2)cc1,0.21%,-0.22%,0.93%,0.09%,0.28%,1.88%,1.2%,4.25%,3.67%,3.61%
OCc1ccc(-c2nc(-c3ccccn3)c(-c3ccc4c(c3)OCO4)[nH]2)cc1,3.44%,0.23%,4.92%,1.72%,0.79%,2.15%,5.14%,5.49%,3.7%,3.56%
NS(=O)(=O)c1ccc(Nc2cc(-c3cccc(O)c3)n[nH]2)cc1,5.21%,-1.93%,2.36%,0.59%,3.33%,5.37%,6.35%,5.89%,4.96%,4.41%
Cc1nc(-c2ccccc2)n2nc(NCCCN3CCOCC3)ncc12,18.5%,0.72%,13.3%,1.88%,14.4%,1.8%,5.36%,3.31%,6.13%,4.27%
CC(C)c1ccc(Nc2nccc(-c3cnn4ncccc34)n2)cc1,75.4%,57.9%,87.8%,11.2%,50.6%,5.25%,27%,3.14%,9.29%,0.92%
COC(=O)Nc1nc2cc(Oc3ccc(NC(=O)Nc4cccc(Br)c4)cc3)ccc2[nH]1,6.86%,-0.71%,2.41%,8.37%,19.5%,3.12%,4.83%,2.82%,2.49%,2.94%
O=S(=O)(CCOCc1ccc(-c2ccc3ncnc(Nc4ccc(OCc5cccc(F)c5)c(Cl)c4)c3c2)o1)c1ccccc1,5.91%,-2.8%,2.64%,2.22%,5.69%,0.13%,0.74%,2.68%,3.54%,3.68%
CC(C)c1ccc2c(c1)NC(=O)/C2=N/Nc1ccc(S(N)(=O)=O)cc1,16.8%,-1.88%,4.72%,0.27%,1.57%,0.14%,0.34%,2.02%,0.4%,1.56%
